Experimental data taken from PubChem BioAssay.
A number with no mark means an inactive call. The rule behind the calls is not given here.

Test system: Aerobactin synthetase IucA (Klebsiella pneumoniae hvKP1)
Experiment: Biochemical IucA enzyme inhibition primary screen of the Spectrum library (AID 1346200);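 note: 100% = wells without compound and 0% = wells lacking enzyme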
Conditions: malachite green pyrophosphate, A620, at 8 µM, stronger effect = lower value

| Compound | activity remaining |
| --- | --- |
| CC(=O)OC[C@@]1(O)C[C@@]23CCC4c5ccoc5CC[C@]4(C)C2CC[C@@H]1C3 (stereo partly drawn) | 119% |
| CC(=O)O[C@H]1C[C@@H](OC(C)=O)C(C)(C)C2C[C@@H](OC(C)=O)[C@]3(C)C([C@H](OC(C)=O)C[C@@]4(C)[C@H](c5ccoc5)OC(=O)[C@H]5O[C@]543)[C@]21C (stereo partly drawn) | 104% |
| CC(=O)O[C@H]1CCC2(C)C3=C(CCC2C1(C)C)[C@@]1(C)CC[C@@H](C(C)CCC=C(C)C)[C@]1(C)CC3 (stereo partly drawn) | 109% |
| CC(=O)NS(=O)(=O)c1ccc(N)cc1 | 126% |
| COc1c2c(cc3occ(-c4ccc5c(c4)OCO5)c(=O)c13)OC(C)(C)C=C2 | 111% |
| CC(=O)[C@@]1(O)CCC2C3CCC4=CC(=O)CC[C@]4(C)C3CC[C@@]21C (stereo partly drawn) | 72.4% |
| O=c1c(-c2cc(O)c(O)c(O)c2)coc2cc(O)c(O)c(O)c12 | 93.2% |
| CC(=O)Oc1ccccc1C(=O)Oc1ccccc1C(=O)O | 97.5% |
| C=C1CC[C@H](O)C/C1=C/C=C1\CCC[C@]2(C)C([C@H](C)/C=C/[C@H](C)C(C)C)CC[C@@H]12 (stereo partly drawn) | 107% |
| COc1ccc(-c2oc3cc(OC)c(OC)c(OC)c3c(=O)c2OC)cc1 | 115% |
| COc1ccc(C(=O)c2ccccc2O)c(O)c1 | 107% |
| CC1(C)OCC(C2OC(=O)C(O)=C2O)O1 (stereo not drawn) | 87.7% |
| O=C(/C=C/c1ccccc1)c1ccc(O[C@@H]2O[C@H](CO)[C@@H](O)[C@H](O)[C@H]2O)cc1O | 116% |
